Measurements published in PubChem BioAssay.
Activity calls are given as the source filed them.

Key:
[1] = anti-His antibody binders, primary screen, artefact control for SMM control protein annotation, biochemical, small-molecule microarray, 635 nm fluorescence (AID 1128); settings: anti-His Alexa647 antibody binding, higher = more signal;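 note: score merges feature fluorescence with signal-to-noise for each printed compound spot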
[2] = tested on: Human papillomavirus type 1a E7 protein (residues 1-88); assay: HPV1a E7 small-molecule binders, primary screen, biochemical, small-molecule microarray, residues 1-88, 635 nm (AID 1129); settings: small-molecule microarray binding, fluorescence 635 nm; higher = more signal
[3] = molecular target: Focal adhesion kinase 1 (Homo sapiens) (UniProt Q05397); assay: small-molecule microarray binders of FAK, primary screen, biochemical, 635/667 nm fluorescence, BSA, DTT (AID 1130); settings: PTK2 binding, 635 nm fluorescence, higher = more signal;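 note: composite of spot emission at 667 nm and signal to noise over triplicate slides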
[4] = tested on: Fibrinogen (Alexa647-labelled); assay: fibrinogen binders on compound microarrays, profiling panel, artefact control for SMM control-protein annotation, biochemical, small-molecule microarray, 635/667 nm fluorescence (AID 1131); settings: fibrinogen-A647 binding fluorescence, higher = more signal;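 note: z-score merges 667 nm fluorescence with per-spot signal-to-noise over triplicate slides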
[5] = molecular target: Follistatin (Homo sapiens) (UniProt P19883); assay: follistatin binders on small-molecule microarrays, primary screen, biochemical, small-molecule microarray, 635/667 nm fluorescence (AID 1132); settings: FST binding, 635 nm fluorescence, higher = more signal
[6] = molecular target: Fibroblast growth factor 2 (Homo sapiens) (UniProt P09038); assay: FGF2 binders on small-molecule microarrays, primary screen, biochemical, small-molecule microarray, 635/667 nm fluorescence (AID 1133); settings: small-molecule microarray binding, FGF2, fluorescence 635/667; higher = more signal
[7] = mitochondrial membrane potential change in A549 cells, profiling panel, cell-based, JC-1 fluorescence, basal, 24 h, 100 nL (AID 1138); settings: higher = more signal;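 note: A549 lung adenocarcinoma cells under basal conditions with no added stimulus; test concentration not given here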
Lefty1 = Lefty1 binders on small-molecule microarrays, primary screen, biochemical, small-molecule microarray, 635/667 nm fluorescence (AID 1139); settings: small-molecule microarray binding, fluorescence 635/667; higher = more signal
[8] = tested on: wheat germ agglutinin (Triticum aestivum), Alexa647-labelled; assay: wheat germ agglutinin binders on compound microarrays, profiling panel, artefact control for SMM control-protein annotation, biochemical, small-molecule microarray, 635/667 nm fluorescence (AID 1140); settings: WGA-A647 binding, 635 nm fluorescence, higher = more signal;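 note: score merges 667 nm feature emission with signal to noise over triplicate slides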
[9] = molecular target: Luciferin 4-monooxygenase (Photinus pyralis) (UniProt P08659); assay: firefly luciferase enzyme inhibitors, primary screen, biochemical, luminescence, purified enzyme, 2006 set (AID 1141); settings: SteadyGlo luminescence, 30 min, higher = more signal, called active from +8 up or from −8 down;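 note: cell-free assay with purified firefly luciferase at 100 ng per well in PBS; test concentration not given here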
Sequence of Luciferin 4-monooxygenase (Photinus pyralis) (P08659 whole entry, looked up): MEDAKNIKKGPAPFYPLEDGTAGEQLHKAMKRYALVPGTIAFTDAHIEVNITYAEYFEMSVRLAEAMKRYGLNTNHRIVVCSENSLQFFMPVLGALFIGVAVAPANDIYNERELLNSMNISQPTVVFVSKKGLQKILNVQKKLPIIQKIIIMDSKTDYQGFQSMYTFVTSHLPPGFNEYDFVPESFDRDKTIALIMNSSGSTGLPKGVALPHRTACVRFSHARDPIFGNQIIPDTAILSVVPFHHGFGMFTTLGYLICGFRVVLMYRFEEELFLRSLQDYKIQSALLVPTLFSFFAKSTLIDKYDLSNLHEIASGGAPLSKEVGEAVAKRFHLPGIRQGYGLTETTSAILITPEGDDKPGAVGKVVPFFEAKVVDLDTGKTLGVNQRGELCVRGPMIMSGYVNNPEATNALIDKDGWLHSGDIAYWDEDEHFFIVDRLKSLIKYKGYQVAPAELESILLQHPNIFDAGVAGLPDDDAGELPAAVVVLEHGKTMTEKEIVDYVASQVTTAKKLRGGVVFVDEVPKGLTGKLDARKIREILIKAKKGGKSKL

Sequence of Follistatin (Homo sapiens) (P19883 whole entry, looked up): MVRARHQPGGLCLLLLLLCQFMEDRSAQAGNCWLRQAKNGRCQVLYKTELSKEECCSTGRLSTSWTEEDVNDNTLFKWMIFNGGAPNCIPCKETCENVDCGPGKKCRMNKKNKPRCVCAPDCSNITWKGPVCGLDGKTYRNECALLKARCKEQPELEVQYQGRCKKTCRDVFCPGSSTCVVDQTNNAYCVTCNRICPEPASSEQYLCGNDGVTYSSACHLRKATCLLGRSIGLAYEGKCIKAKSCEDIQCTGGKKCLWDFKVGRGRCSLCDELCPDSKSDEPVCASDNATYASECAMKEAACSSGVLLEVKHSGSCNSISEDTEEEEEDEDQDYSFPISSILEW
Sequence of Focal adhesion kinase 1 (Homo sapiens) (Q05397 whole entry, looked up): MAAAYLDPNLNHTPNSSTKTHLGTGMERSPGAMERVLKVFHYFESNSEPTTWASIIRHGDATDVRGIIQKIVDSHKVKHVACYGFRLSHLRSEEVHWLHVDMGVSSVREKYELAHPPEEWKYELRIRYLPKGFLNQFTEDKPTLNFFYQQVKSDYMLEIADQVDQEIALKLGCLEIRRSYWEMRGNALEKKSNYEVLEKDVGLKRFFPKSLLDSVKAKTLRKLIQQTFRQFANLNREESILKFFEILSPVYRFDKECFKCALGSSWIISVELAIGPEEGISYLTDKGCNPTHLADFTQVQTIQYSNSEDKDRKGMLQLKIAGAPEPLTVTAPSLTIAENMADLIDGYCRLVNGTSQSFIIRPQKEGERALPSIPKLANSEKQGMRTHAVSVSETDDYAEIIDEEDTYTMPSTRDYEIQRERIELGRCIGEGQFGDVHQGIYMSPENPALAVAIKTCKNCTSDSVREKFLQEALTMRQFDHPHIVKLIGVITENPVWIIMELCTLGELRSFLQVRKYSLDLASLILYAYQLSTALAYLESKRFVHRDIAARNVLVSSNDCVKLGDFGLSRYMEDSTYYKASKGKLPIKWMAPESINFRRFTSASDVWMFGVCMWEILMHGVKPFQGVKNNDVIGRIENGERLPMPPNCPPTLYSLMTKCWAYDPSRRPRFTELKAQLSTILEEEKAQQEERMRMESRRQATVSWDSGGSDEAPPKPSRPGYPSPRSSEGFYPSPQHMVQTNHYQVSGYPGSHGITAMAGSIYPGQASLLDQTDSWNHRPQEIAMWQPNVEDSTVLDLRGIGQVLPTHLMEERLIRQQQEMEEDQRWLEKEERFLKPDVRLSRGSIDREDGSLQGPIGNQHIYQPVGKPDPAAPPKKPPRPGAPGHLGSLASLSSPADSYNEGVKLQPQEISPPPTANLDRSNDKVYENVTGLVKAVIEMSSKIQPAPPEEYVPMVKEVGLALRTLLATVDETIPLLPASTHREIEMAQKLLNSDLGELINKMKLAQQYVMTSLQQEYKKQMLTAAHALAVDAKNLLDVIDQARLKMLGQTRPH
Sequence of Fibroblast growth factor 2 (Homo sapiens) (P09038 whole entry, looked up): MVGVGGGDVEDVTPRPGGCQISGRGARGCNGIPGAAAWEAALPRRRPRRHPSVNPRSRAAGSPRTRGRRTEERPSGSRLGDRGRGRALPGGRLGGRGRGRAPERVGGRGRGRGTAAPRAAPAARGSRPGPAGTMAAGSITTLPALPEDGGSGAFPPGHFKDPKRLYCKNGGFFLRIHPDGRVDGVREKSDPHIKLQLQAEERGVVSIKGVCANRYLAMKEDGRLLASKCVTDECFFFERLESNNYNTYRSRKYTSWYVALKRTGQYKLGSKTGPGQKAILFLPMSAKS

SMILES	composite z-score [1]	composite z-score [2]	composite z-score [3]	composite z-score [4]	composite z-score [5]	composite z-score [6]	z-score [7]	composite z-score (Lefty1)	composite z-score [8]	z-score [9]
COc1ccc(NN2C(C(O)c3ccc(OC)c(OCc4ccccc4)c3)C=CC3C(=O)N(C4CCCCC4)C(=O)C32)cc1 (stereo not given)	0.867	1.21	0.625	1.01	1.29	0.0862	0.492	0.461	0.571	1.16 (inactive)
COc1cc2c(cc1OC)CN(C(=O)[C@@H]1[C@H]3C(=O)O[C@H](c4ccccc4)[C@H](c4ccccc4)N3[C@H](c3ccccc3OCCO)[C@@]13C(=O)Nc1ccc(C#CCNC(N)=O)cc13)CC2	1.62	0.923	1.33	0.933	0.741	0.748	-0.864	0.768	0.856	-1.64 (inactive)
CC(C)C(=C=CC[C@H](O)c1cccc(OCCO)c1)C[C@H](O)COCc1ccccc1	0.366	0.165	0.107	0.637	0.235	0.562	-0.241	0.554	-0.0699	0.209 (inactive)
CC=CC(O)C1C=CC2C(=O)N(c3ccccc3)C(=O)C2N1Nc1ccc(C(C)C)cc1 (stereo not given)	0.585	1.2	0.777	0.831	1.12	0.133	-0.723	0.0518	1.32	-0.959 (inactive)
NC(=O)NCC#Cc1ccc2c(c1)[C@]1(C(=O)N2)[C@H](C(=O)NC[C@H](O)c2ccccc2)[C@H]2C(=O)O[C@H](c3ccccc3)[C@H](c3ccccc3)N2[C@@H]1c1ccc(O)cc1	0.489	1.17	0.58	0.673	1.17	1.21	-2.34	0.595	1.09	-0.0138 (inactive)
C=CCC(OC(C)=O)[C@@H]1[C@@H](N(Cc2cc3ccccc3o2)C(=O)c2ccc(C)cc2)c2cc(OCCCO)ccc2N1C(=O)c1ccc2ccccc2c1 (stereo not given in full)	0.192	-0.409	0.281	0.257	0.503	0.286	1.24	0.217	0.32	-1.76 (inactive)
